Measurements from ChEMBL document CHEMBL2218924, “A broad activity screen in support of a chemogenomic map for kinase signalling research and drug discovery” (Biochem J, 2013).

Tests used:
[1] = target: Tyrosine-protein kinase SYK (Homo sapiens) (UniProt P43405); details: at 10 µM
[2] = target: T1, Mitogen-activated protein kinase kinase kinase 7 (Homo sapiens) (UniProt O43318); details: at 1 µM
T1 sequence (whole entry): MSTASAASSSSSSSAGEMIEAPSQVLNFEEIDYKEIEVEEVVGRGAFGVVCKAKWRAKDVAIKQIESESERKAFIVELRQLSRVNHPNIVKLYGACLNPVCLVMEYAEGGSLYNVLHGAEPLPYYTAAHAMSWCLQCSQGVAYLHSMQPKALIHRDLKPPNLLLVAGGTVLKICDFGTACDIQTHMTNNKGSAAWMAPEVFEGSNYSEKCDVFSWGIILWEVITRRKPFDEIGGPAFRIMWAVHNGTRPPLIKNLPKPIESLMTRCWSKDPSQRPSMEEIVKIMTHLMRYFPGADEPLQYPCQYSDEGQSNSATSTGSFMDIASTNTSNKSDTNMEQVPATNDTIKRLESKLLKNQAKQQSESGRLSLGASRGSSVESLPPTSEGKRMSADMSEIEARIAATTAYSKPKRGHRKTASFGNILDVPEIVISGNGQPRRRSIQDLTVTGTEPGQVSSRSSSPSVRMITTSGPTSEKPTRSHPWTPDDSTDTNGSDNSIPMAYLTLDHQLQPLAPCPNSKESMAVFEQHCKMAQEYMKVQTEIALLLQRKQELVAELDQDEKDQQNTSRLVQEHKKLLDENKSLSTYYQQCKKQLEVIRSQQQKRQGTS

[3] = target: T1, Mitogen-activated protein kinase kinase kinase 7 (Homo sapiens); details: at 10 µM
[4] = target: T2, Serine/threonine-protein kinase TAO1 (Homo sapiens) (UniProt Q7L7X3); details: at 1 µM
T2 sequence (whole entry): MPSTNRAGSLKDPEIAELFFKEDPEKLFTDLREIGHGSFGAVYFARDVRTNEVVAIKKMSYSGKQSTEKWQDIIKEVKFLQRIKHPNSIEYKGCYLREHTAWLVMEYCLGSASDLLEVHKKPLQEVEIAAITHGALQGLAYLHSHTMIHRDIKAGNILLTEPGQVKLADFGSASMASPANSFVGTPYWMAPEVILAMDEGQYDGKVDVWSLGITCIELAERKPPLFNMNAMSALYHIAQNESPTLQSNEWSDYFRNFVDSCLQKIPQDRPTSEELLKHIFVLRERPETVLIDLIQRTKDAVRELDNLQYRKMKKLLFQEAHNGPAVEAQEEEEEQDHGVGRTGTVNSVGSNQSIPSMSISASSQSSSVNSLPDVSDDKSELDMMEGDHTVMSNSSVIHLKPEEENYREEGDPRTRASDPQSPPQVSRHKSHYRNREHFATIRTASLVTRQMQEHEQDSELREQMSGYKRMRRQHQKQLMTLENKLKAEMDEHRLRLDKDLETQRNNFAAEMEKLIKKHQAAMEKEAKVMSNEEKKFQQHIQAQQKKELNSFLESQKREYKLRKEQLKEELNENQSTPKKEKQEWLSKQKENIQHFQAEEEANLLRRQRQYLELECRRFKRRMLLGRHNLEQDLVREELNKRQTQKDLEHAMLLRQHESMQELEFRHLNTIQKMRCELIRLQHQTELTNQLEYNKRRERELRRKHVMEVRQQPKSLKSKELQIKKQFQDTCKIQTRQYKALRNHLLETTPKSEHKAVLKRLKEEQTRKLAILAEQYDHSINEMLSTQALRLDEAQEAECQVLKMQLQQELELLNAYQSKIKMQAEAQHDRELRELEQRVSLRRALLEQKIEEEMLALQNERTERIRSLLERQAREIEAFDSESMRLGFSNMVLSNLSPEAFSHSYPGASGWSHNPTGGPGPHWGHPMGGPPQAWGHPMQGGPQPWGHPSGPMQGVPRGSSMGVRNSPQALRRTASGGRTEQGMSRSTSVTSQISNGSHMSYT

[5] = target: T2, Serine/threonine-protein kinase TAO1 (Homo sapiens); details: at 10 µM
[6] = target: T3, Serine/threonine-protein kinase TAO2 (Homo sapiens) (UniProt Q9UL54); details: at 1 µM
T3 sequence (whole entry): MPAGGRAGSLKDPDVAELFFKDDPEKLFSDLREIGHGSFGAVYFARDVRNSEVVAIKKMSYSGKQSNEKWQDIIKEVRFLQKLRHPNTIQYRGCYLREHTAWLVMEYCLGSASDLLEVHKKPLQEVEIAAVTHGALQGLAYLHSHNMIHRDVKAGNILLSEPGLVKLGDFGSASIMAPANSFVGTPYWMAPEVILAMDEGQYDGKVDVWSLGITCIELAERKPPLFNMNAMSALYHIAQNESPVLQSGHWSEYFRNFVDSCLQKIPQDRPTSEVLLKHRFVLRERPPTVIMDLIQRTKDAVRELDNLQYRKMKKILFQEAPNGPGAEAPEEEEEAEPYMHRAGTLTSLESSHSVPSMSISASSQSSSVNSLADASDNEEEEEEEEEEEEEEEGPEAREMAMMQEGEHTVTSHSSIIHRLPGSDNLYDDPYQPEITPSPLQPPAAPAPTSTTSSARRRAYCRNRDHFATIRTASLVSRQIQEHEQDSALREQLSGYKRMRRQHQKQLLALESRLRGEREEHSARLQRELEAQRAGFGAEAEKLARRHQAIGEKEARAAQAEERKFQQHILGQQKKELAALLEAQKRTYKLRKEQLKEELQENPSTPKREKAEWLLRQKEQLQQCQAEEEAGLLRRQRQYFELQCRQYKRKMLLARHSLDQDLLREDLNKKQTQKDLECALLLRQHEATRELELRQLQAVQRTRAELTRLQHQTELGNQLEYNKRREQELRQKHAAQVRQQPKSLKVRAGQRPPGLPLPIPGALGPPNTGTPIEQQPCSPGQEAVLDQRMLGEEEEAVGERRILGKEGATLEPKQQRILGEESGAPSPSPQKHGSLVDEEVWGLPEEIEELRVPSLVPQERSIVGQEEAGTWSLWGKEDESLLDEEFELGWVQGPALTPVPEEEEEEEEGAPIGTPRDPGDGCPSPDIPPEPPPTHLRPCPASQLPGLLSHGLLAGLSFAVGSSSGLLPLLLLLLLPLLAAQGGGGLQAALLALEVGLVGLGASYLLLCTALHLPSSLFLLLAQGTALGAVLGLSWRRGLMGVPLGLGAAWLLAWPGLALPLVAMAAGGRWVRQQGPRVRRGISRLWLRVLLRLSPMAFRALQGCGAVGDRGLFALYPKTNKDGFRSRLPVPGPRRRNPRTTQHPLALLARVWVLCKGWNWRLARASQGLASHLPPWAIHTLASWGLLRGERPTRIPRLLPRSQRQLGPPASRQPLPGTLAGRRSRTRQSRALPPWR

[7] = target: T3, Serine/threonine-protein kinase TAO2 (Homo sapiens); details: at 10 µM
[8] = target: T4, Serine/threonine-protein kinase TAO3 (Homo sapiens) (UniProt Q9H2K8); details: at 1 µM
T4 sequence (whole entry): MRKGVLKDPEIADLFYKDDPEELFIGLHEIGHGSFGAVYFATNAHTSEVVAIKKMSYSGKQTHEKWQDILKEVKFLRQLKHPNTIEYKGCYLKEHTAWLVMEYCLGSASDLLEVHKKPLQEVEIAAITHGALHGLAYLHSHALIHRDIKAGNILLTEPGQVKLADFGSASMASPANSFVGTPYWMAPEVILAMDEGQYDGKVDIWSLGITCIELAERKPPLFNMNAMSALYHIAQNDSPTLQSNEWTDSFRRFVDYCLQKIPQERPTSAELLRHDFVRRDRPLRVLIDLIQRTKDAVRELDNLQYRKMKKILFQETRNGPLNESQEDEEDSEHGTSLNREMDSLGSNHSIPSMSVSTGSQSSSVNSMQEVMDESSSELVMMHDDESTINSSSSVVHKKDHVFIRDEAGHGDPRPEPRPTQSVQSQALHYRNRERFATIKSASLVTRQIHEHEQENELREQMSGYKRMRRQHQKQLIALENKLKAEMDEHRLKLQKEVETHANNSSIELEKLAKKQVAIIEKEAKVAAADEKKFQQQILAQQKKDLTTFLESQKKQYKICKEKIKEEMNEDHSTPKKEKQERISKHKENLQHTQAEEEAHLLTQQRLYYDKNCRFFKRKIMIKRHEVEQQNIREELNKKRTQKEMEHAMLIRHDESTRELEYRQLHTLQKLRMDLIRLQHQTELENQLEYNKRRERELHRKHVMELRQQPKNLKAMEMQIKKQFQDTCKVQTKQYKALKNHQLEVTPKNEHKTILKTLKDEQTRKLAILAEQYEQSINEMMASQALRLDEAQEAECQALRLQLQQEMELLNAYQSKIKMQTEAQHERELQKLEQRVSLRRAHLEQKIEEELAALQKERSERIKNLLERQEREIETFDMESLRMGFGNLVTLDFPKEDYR

[9] = target: T4, Serine/threonine-protein kinase TAO3 (Homo sapiens); details: at 10 µM
[10] = target: T5, Serine/threonine-protein kinase TBK1 (Homo sapiens) (UniProt Q9UHD2); details: at 1 µM
T5 sequence (whole entry): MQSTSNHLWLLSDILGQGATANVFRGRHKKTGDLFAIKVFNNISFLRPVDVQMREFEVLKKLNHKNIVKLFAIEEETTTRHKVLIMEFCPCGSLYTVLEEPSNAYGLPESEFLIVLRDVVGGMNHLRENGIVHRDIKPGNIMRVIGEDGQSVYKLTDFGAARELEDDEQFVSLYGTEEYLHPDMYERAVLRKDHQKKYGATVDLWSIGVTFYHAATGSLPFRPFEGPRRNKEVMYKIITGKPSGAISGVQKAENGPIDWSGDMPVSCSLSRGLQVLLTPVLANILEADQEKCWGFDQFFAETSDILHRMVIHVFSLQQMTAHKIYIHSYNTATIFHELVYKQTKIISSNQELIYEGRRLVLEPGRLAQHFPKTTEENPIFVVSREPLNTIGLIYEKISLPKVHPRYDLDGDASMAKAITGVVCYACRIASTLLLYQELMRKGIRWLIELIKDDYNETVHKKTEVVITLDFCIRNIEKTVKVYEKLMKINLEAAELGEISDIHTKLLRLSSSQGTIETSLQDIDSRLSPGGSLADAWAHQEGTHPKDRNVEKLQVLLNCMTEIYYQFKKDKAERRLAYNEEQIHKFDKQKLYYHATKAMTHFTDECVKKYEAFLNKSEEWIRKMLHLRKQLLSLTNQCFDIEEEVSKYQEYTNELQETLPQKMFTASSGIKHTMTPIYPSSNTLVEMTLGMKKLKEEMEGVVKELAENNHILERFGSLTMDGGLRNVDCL

Row | SMILES | residual activity [1] [%] | residual activity [2] [%] | residual activity [3] [%] | residual activity [4] [%] | residual activity [5] [%] | residual activity [6] [%] | residual activity [7] [%] | residual activity [8] [%] | residual activity [9] [%] | residual activity [10] [%]
1 | COc1ccc(OC)c2c(=S)c3ccccc3[nH]c12 | 96 | 95 | 81 | 82 | 91 | 90 | 87 | 96 | 90 | 82
2 | CC(=O)c1ccc(N2CCOCC2)cc1O | 101 | 93 | 90 | 103 | 95 | 92 | 94 | 101 | 91 | 74
3 | c1ccc(-c2n[nH]cc2-c2ccnc3ccccc23)nc1 |  | 91 | 71 | 107 | 95 | 103 | 86 | 91 | 84 | 71
4 | COc1cc2ncnc(Nc3ccc(Oc4ccccc4)cc3)c2cc1OC | 111 | 96 | 95 | 106 | 92 | 110 | 106 | 103 | 91 | 72
5 | COc1cc2ncnc(Nc3ccc(NC(=O)c4ccccc4)cc3)c2cc1OC | 88 | 107 | 96 |  | 94 | 98 | 83 | 102 | 84 | 96
6 | Cc1cccc(-c2[nH]c(C(C)(C)C)nc2-c2ccc3c(c2)OCO3)n1 |  | 89 | 90 | 103 | 98 |  | 90 | 101 | 102 | 73
7 | c1ccc(-c2n[nH]c3c2oc2ccccc23)cc1 | 82 | 88 | 100 |  | 72 | 98 | 78 | 95 | 73 | 67
8 | CN(C)CCCn1cc(C2=C(c3c[nH]c4ccccc34)C(=O)NC2=O)c2ccccc21 | 57 | 103 | 64 |  | 53 | 101 | 49 | 88 | 27 | 80
9 | N#CC(C#N)=C(N)/C(C#N)=C/c1ccc(O)cc1 | 74 |  | 89 |  | 81 |  | 87 | 99 | 85 | 82
10 | CNc1cc2c(Nc3cccc(Br)c3)ncnc2cn1 | 90 | 91 | 90 | 100 | 81 | 110 | 75 | 95 | 90 | 79
11 | O=C1c2ccccc2-[n+]2ccc3c([nH]c4ccccc43)c21 | 90 | 93 | 82 | 96 | 86 |  | 90 | 89 | 90 | 58
12 | Oc1c2ccccc2c2c3c(cccc13)N=N2 |  | 41 | 19 | 69 | 25 | 101 | 69 | 69 | 27 | 35
13 | CO[C@@H]1[C@H](N(C)C(=O)c2ccccc2)C[C@H]2O[C@]1(C)n1c3ccccc3c3c4c(c5c6ccccc6n2c5c31)C(=O)NC4 | 3 |  |  | 50 | 17 | 83 | 47 | 42 | 29 | 2
14 | COc1cc2ncnc(Nc3ccc(O)c(Br)c3)c2cc1OC | 68 | 81 | 62 | 86 | 48 | 98 | 75 | 82 | 61 | 41
15 | CC[n+]1c(/C=C/N(C)c2ccccc2)n(-c2ccccc2)c2ccc(-c3nc4ccccc4s3)cc21 | 46 | 100 | 102 | 93 | 78 | 100 | 60 | 95 | 62 | 104
16 | O=C1NC(=O)/C(=C/c2ccc3c(c2)OC(F)(F)O3)S1 | 73 | 96 | 88 | 100 | 74 | 113 | 105 | 103 | 66 | 80
17 | c1ccc2c(-c3ccncc3)c[nH]c2c1 | 92 | 85 | 85 | 100 | 66 |  | 85 | 98 | 72 | 65
18 | N#Cc1cnc2cnc(NCc3cccnc3)cc2c1Nc1ccc(F)c(Cl)c1 | 2 |  | 87 |  |  |  |  | 18 | 7 | 5
